# In PubChem BioAssay AID651813 (National Center for Advancing Translational Sciences (NCATS), 2012):
# In all, about 2,100 compounds went through this assay and about 1,100 (52%) were called active. Inconclusive results (about 27%) are left out. The set was probably picked from earlier hits. The list shows a part of the results. Values without a mark were called inactive. Calls come from the whole dose curve; as a rule, active = well fitted inhibition curve with a large enough effect; inconclusive = small, poorly fitted or top-dose-only effect; inactive = no such curve, though single readings can be large or run the other way.
# Biological target: DNA dC->dU-editing enzyme APOBEC-3G (Homo sapiens) (UniProt Q9HC16)
# Assay: qHTS for inhibitors of Vif-A3G interactions: Cherry picks counterscreen;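 note: hits raise yellow fluorescence by blocking Vif-driven A3G-eYFP degradation; nearly all actives have a fitted effect of over 70% in size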;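 for max response: max response given as percent of control signal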
# Details: HeLa A3G-eYFP + Vif (tagged APOBEC3G with the HIV-1 protein that degrades it), eYFP fluorescence, 24 h
# Summary of the method: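 HeLa cells stably expressing A3G-eYFP and Vif were treated for 24 h at 37 deg C with compounds at several concentrations; yellow fluorescence (Ex 488 nm, Em 500-530 nm) read by Acumen Explorer, MG132 as positive control.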
# Potency is the fitted concentration of half-maximal effect.
# Chain of DNA dC->dU-editing enzyme APOBEC-3G (Homo sapiens) (Q9HC16 whole entry, looked up): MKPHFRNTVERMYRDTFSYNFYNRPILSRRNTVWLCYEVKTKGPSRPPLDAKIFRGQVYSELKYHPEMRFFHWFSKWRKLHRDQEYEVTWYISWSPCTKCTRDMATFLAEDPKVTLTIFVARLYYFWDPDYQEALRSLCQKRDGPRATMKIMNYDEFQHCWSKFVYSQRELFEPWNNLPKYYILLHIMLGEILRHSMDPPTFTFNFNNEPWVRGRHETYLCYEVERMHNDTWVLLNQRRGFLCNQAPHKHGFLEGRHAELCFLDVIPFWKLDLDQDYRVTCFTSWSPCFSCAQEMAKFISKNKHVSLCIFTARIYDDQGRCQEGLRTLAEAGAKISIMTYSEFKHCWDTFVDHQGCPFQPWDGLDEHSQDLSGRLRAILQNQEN
SMILES,Potency,max response [%]
COc1cc(/C=C2\SC(=S)N(Nc3ncc(C(F)(F)F)cc3Cl)C2=O)ccc1O,20.6 µM (active),
CC(C)OC(=O)c1ccc(NCc2cc(O)ccc2O)cc1Cl,,-19.4
CCC(=Nc1ccccc1O)C1=C(O)CC(c2ccccc2)CC1=O (stereo not given),,16.4
COc1ccc(CNCC(=O)Nc2ccccc2-n2cccc2)cc1,9.94 µM (active),
Cc1ccc2nc(/C(C#N)=C/c3ccc(-c4ccc(F)cc4F)o3)[nH]c2c1,1.64 µM (active),
Cc1cc(C)n2nc(C(=O)N/N=C/c3c4ccccc4cc4ccccc34)nc2n1,15.8 µM (active),
Cc1ccc(-c2ccc(/C=N/NC(N)=S)o2)cc1,,-14.5
CN(C)c1ccc(/C=C(/C#N)C(=O)Nc2nc3c(s2)CCN(Cc2ccccc2)C3)cc1,0.444 µM (active),
COC(=O)c1cc(Nc2nc3ccccc3nc2NS(=O)(=O)c2ccc(C)cc2)ccc1Cl,,-22.7
COCc1cc(C)nc(SCC(=O)Nc2ccc3[nH]c(=O)[nH]c3c2)c1C#N,,-18.1
COc1ccc(COc2cc(-c3cccc(OC)c3)nc3ccc(NC(=O)C(C)C)cc23)cc1,4.98 µM (active),
CC(=O)Nc1ccc2c(c1)Cc1ccc(Cl)cc1-2,,-8.49
c1cc(SC2CCCCC2)cc(-c2nc3cnccn3c2NC2CCCCC2)c1,,17.4
CCOc1cc(/C=C(/C#N)C(=O)Nc2ccc(O)cc2)cc(Br)c1O,17.7 µM (active),
CN(C)c1ccc(/C=C/c2nccc3ccccc23)cc1,13 µM (active),
Cc1cc(N2CCCC2)ccc1/C=C1/C(=O)N(C)C(=S)N1C,,40
CC1=C/C(=C\C=C(C#N)C#N)N(C)c2ccccc21,2.06 µM (active),
O=C(c1ccccc1)C1C(=O)c2ccccc2C1=O,,-3.97
C=CCN1C(=O)/C(=C/c2ccc(O)c(OC)c2)S/C1=N/c1nccs1,4.61 µM (active),
CC[N+](C)(C(=O)O)/C(=C\c1ccccc1)c1ccnc2ccccc12 (stereo not given),16.4 µM (active),
CC(C)(C)C(=O)c1sc2nc(-c3cccs3)cc(C(F)(F)F)c2c1N,0.731 µM (active),
C/C(=N/NC(N)=S)c1ccc(Br)s1,,13.4
N#CC1=C(N)Oc2ccc3ccccc3c2C1c1cccnc1 (stereo not given),6.27 µM (active),

SMILES,Potency,max response [%]
Cc1ccc(-c2nc3ncccc3o2)cc1NC(=O)c1ccc([N+](=O)[O-])o1,,3.91
C=CCN1C=CC(=C/C=C(/C#N)C(=O)OCC)C=C1,3.66 µM (active),
CCCN(CCC)c1ccc(/C=C/c2ccnc3ccccc23)cc1,14.6 µM (active),
N#CC1=C(N)Oc2cc(N)ccc2C1c1cccc(F)c1 (stereo not given),4.98 µM (active),
COc1cc2ccccc2cc1C(=O)N/N=C/c1cccs1,1.77 µM (active),
COc1ccccc1NS(=O)(=O)c1cc([N+](=O)[O-])ccc1N/N=C/c1sc(N2CCOCC2)nc1-c1ccccc1,0.58 µM (active),
CC(/C=N/NC(=O)c1cc(-c2ccccc2)nc2ccccc12)=C\c1ccco1,2.23 µM (active),
COc1ccc(NS(=O)(=O)c2cc([N+](=O)[O-])ccc2N/N=C/c2c(C)[nH]c3ccccc23)cc1,18.4 µM (active),
COc1ccc(Cn2c(=O)cc(N)n(-c3ccccc3C)c2=O)cc1,11.2 µM (active),
COc1ccc(NC(=O)c2c(Cl)n(C)c3ccccc23)cc1,14 µM (active),
O=C(c1ccccc1F)n1c2c(c3ccccc31)CCCC2,15.8 µM (active),
COc1cc(C(=O)N/N=C/c2ccccn2)cc(OC)c1OC,12.5 µM (active),
CCn1c(O)c(/C=N/N=C/c2ccc(OC)cc2)c2cc(C3=NNC(=O)CC3)ccc21,13 µM (active),
COc1ccc(OC)c2sc(NC(=O)CCS(=O)(=O)c3ccccc3)nc12,,-5.13
COc1ccc(C(=O)NC(=S)NCc2cccnc2)cc1Cl,,-0.724
CCOC(=O)c1cc2n(c1/N=C/N(C)C)-c1ccccc1C2=O,16.4 µM (active),
COc1ccc(C(=O)Nc2cc(C(C)=O)c(/C=C/N(C)C)oc2=O)cc1,9.94 µM (active),
CCN1C(=S)SC(=O)C1=C1C=C(C)N(Cc2ccco2)C(C)=C1,15.8 µM (active),
COc1ccc(/C=N/NC(=O)c2cccnc2)cc1CSc1ccccn1,5.59 µM (active),
COc1ccc(/C=C2\CN(Cc3ccccc3)C/C(=C\c3ccc(OC)c(O)c3)C2=O)cc1O,6.27 µM (active),
COc1ccc(S(=O)(=O)N2c3ccccc3OCC2CC(=O)O)cc1 (stereo not given),12.5 µM (active),
CCCOc1ccc(N)cc1N,,-27.6
Cc1ccc2nc(/C(C#N)=C\c3ccc([N+](=O)[O-])o3)[nH]c2c1,18.4 µM (active),

SMILES,Potency,max response [%]
CCSC1=N/C(=C\C=C2/Oc3ccccc3N2CC)C(=O)S1,8.2 µM (active),
S=c1[nH]cnc2sc(-c3ccccc3)cc12,,1.89
COc1cc(/C=C(\C#N)c2nc3ccccc3[nH]2)ccc1O,2.31 µM (active),
O=C(c1ccccn1)C1CCCN(Cc2cn[nH]c2-c2cc3ccccc3o2)C1 (stereo not given),,0.488
O=C(NCC1CCCO1)c1nn2c(C(F)(F)F)cc(-c3cc(Br)cs3)nc2c1Br (stereo not given),16.4 µM (active),
COC(=O)C1=C(Nc2ccc(C)cc2)C=C(C)C(C(=O)OC)C1c1cccc(OC)c1 (stereo not given),11.2 µM (active),
N#Cc1c(C(F)(F)F)cc(-c2ccco2)nc1SCc1ccccn1,16.4 µM (active),
COc1cc2c(cc1OC)CN(C(=O)c1ccc3nc[nH]c3c1)CC2,14 µM (active),
Cc1ccc(C2C(C(=O)c3cccs3)=C(O)C(=O)N2c2nnc(C)s2)cc1 (stereo not given),19.8 µM (active),
CN(C)c1ccc(/C=C/c2cc(/C=C/c3ccc(N(C)C)cc3)c3ccccc3n2)cc1,3.66 µM (active),
N#Cc1c(C(F)(F)F)cc(-c2cccs2)nc1SCC(=O)Nc1cccc(Cl)c1,,-23.7
Cc1ccc(NC(=O)C(=Cc2ccc(C(=O)O)cc2)C(=O)Nc2ccc(C)cc2C)c(C)c1,7.04 µM (active),
CCN(CC)C(=O)CSC(Nc1cccc(F)c1)=C(C#N)C#N,13 µM (active),
COc1ccc(C(=O)Nc2sc3c(c2C#N)CCN(C(C)=O)C3)cc1,12.5 µM (active),
Oc1ccc(C2=NNC(=NCc3ccc4c(c3)OCO4)SC2)c(O)c1,7.9 µM (active),
O=S(=O)(Nc1nc2ccccc2nc1N1CCN(c2ccccn2)CC1)c1ccc(Cl)cc1,16.4 µM (active),
CCN(CC)c1ccc(/C=N/NC(=O)c2ccco2)cc1,8.86 µM (active),
N=C1S/C(=C\c2ccc(-c3cccc(Cl)c3)o2)C(=O)N1c1nccs1,16.4 µM (active),
C=CCOC(=O)C1=C(C)NC(C)=C(C(=O)OCC=C)C1c1cn(-c2ccccc2)nc1-c1ccco1,,-22.7
Cc1ccccc1OCC(=O)NNC(=O)Nc1ccc(Cl)cc1,6.27 µM (active),
O=C(Cn1nc2c(cc1=O)CCCC2)NCc1ccc(Cl)cc1,13 µM (active),
CCOc1ccc(N(C)c2ccc(/C=C3/SC(=S)NC3=O)cc2)cc1,15.8 µM (active),
Cc1sc2ncnc(SCC(=O)NC(C)(C)C)c2c1C,,-17.9

SMILES,Potency,max response [%]
Cc1cc(NC(=O)Nc2nnc(N(C)Cc3ccccc3)s2)ccc1Br,,20.9
Cc1ccc(C(=O)NC2c3ccccc3-c3ccccc32)cc1,1.98 µM (active),
Cc1cc(C)nc(NC(=S)Nc2cccc(Cl)c2Cl)c1,,1.24
COc1ccc(/C=C2\Oc3cc(OC(=O)N4CCOCC4)ccc3C2=O)c(OC)c1,,-18.4
c1ccc(-c2cccc(-c3ccccn3)n2)nc1,,-27.5
CCOc1ccc(NC(=O)/C(C#N)=C/c2ccc(N3CCCC3)c(C)c2)cc1,2.06 µM (active),
O=C(COc1ccccc1-c1ccccc1)NN=C1CCCC1,,-18.6
CCOC(=O)N1CCN(C(=O)c2cc(-c3ccc(OCC)cc3)nc3ccccc23)CC1,7.04 µM (active),
O=C1CC(c2ccccc2F)c2cc3c(cc2N1)CCC3 (stereo not given),2.8 µM (active),
Cc1cccc(C(=O)NC(=S)N2CCc3ccccc3C2)c1,,-2.8
Cc1[nH]c2ccccc2c1/C=C/C(=O)c1ccccc1,18.4 µM (active),
O=[N+]([O-])c1ccc(N2CCN(Cc3ccccc3)CC2)c2c1no[n+]2[O-],12.5 µM (active),
CN(C)c1ccc(/C=C/c2ccnc3ccccc23)cc1O,20.6 µM (active),
CCOC(=O)c1ccc(NC(=O)CSc2nc(-c3ccc(OC)cc3)cc(C(F)(F)F)c2C#N)cc1,23.1 µM (active),
C=CCNc1nc2cc(-c3cccc(Cl)c3)sc2c(=O)n1C,14 µM (active),
CC(C)N1CCc2c(sc(NC(=O)c3cc4cc([N+](=O)[O-])ccc4s3)c2C(N)=O)C1,23.1 µM (active),
O=C(N/N=C/c1ccc([N+](=O)[O-])o1)c1cn2ccc3ccccc3c2n1,,3.73
CN(C)C=Nc1c(Br)cc(Br)c2nonc12,4.61 µM (active),
COc1cccc(Nc2ncccc2C(=O)NCc2ccccc2)c1,19.8 µM (active),
CCCN1CCc2c(sc(NC(=O)c3ccc(S(=O)(=O)N(C)c4ccccc4)cc3)c2C(=O)NC)C1,18.4 µM (active),
Cc1ccnc(N/C=C(\C#N)c2nc(-c3cccc(Br)c3)cs2)c1,11.2 µM (active),
